These results are taken from PubChem BioAssay (EPA / NIEHS).

Structures are written as SMILES. Results filed as inconclusive are left out. Active and inactive are the calls of the source. How the source made its calls, unless noted: active means hit-call score of the fitted dose curve at least 0.9, where 1 is the maximum; inactive means score below 0.9.

A short description of assay [1]: CCTE_Shafer_MEA_dev_firing_rate_mean: CCTE's Neural Network Formation Assay for Mean Firing Rate, Shafer Lab (AID 2284031). In a few lines: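 Steps: seed rat cortical cells (1.5 x 10^5/well) with laminin on PEI-coated MEA; dose day 0; record DIV 5/7/9/12, full media and compound exchange after DIV 5 and 9 recordings; compute well-mean firing rate AUC.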
The nature of assay [2]: CCTE_Shafer_MEA_dev_per_burst_spike_percent: CCTE's Neural Network Formation Assay for Percent of Spikes in a Burst, Shafer Lab (AID 2284032). In a few lines:
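Value is trapezoidal AUC over recordings on days 5, 7, 9 and 12 of the well-mean fraction of spikes falling in single-electrode bursts; rat cortical cultures exposed continuously from plating, treatment renewed DIV 5 and 9, fitted downward against DMSO.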

Assay [3] is described as follows: CCTE_Shafer_MEA_dev_active_electrodes_number: CCTE's Neural Network Formation Assay for Number of Active Electrodes, Shafer Lab (AID 2284040; active means hit-call score of the fitted dose curve at least 0.9, where 1 is the maximum). In short, it runs like this: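 Counts electrodes per well firing at least 5 spikes/min, recorded on days 5, 7, 9 and 12 in rat cortical cultures dosed continuously from plating (treatment refreshed DIV 5, 9). Value is the area under the curve over recordings, fitted downward relative to DMSO.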

The nature of assay [4]: CCTE_Shafer_MEA_dev_bursting_electrodes_number: CCTE's Neural Network Formation Assay for Number of Bursting Electrodes, Shafer Lab (AID 2284043; active means hit-call score of the fitted dose curve at least 0.9, where 1 is the maximum). In a few lines:
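Counted: electrodes with burst rate ≥1 per 2 min in each well. Cells: primary rat cortex, 1.5 x 10^5/well, on 16-electrode MEA wells. Exposure: DIV 0–12, compound renewed DIV 5 and 9. Recording days 5, 7, 9, 12; AUC vs DMSO baseline.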

Assay [5] is described as follows: CCTE_Shafer_MEA_dev_per_burst_interspike_interval: CCTE's Neural Network Formation Assay for Burst Interspike Interval, Shafer Lab (AID 2284044). In a few lines: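 Neurons from rat cortex plated onto PEI-coated MEA wells with laminin […] at 1.5 x 10^5 cells/well, then treated from day 0. Media and compound fully replaced on DIV 5 and 9. Extracellular spontaneous firing recorded four times; interspike interval per burst summarised as AUC.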

The nature of assay [6]: CCTE_Shafer_MEA_dev_burst_duration_mean: CCTE's Neural Network Formation Assay for Mean Burst Duration, Shafer Lab (AID 2284045). In short, it runs like this: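 Network-formation assay in primary rat cortical neurons; treatment spans twelve days of development. Mean burst duration per well is integrated by trapezoidal AUC and fitted in the loss-of-signal direction against DMSO baseline.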

The nature of assay [7]: CCTE_Shafer_MEA_dev_interburst_interval_mean: CCTE's Neural Network Formation Assay for Mean Interburst Interval, Shafer Lab (AID 2284046).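 Further: well-mean interburst interval of bursting electrodes as AUC over four recording days; curve fitted for decrease in interburst interval relative to DMSO.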 In a few lines: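 Rat cortical neurons, 1.5 x 10^5 cells/well, 48-well MEA; compound from day 0 through DIV 12, media and treatment renewed DIV 5/9. Recordings DIV 5, 7, 9, 12; well-mean interburst interval → trapezoidal AUC, loss direction vs DMSO.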

Assay [8] can be described thus: CCTE_Shafer_MEA_dev_network_spike_number: CCTE's Neural Network Formation Assay for Number of Network Spikes, Shafer Lab (AID 2284048).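 Further: synchronized bursts across electrodes counted on days 5 7 9 12 and integrated as AUC.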 In short, it runs like this: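 Extracellular recordings from 16-electrode wells track network formation in rat cortical cultures under continuous treatment from plating. The endpoint is network spike number, expressed as AUC across DIV 5–12 relative to DMSO vehicle.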

Assay [9] is described as follows: CCTE_Shafer_MEA_dev_network_spike_peak: CCTE's Neural Network Formation Assay for Mean Number of Electrodes in Network Spike, Shafer Lab (AID 2284049). In short, it runs like this:
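Continuous 12-day exposure of rat cortical cultures, starting at plating, on MEA plates. Endpoint: electrodes participating in network-spike peaks, AUC across DIV 5–12, DMSO as negative control.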

A short description of assay [10]: CCTE_Shafer_MEA_dev_spike_duration_mean: CCTE's Neural Network Formation Assay for Mean Spike Duration, Shafer Lab (AID 2284051). In short, it runs like this:
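Rat cortical primary cultures, 48-well MEA (16 electrodes/well); compound from plating, renewed DIV 5, 9. Network spike duration (AxIS adaptive detector) recorded DIV 5/7/9/12, combined as trapezoidal AUC; loss direction vs DMSO.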

The nature of assay [11]: CCTE_Shafer_MEA_dev_per_network_spike_spike_number_mean: CCTE's Neural Network Formation Assay for Mean Number of Spikes in a Network Spike, Shafer Lab (AID 2284053). In short, it runs like this:
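Rat cortical primary cultures on 48-well MEA; compound from day 0, re-dosed with full media change DIV 5, 9. Recorded DIV 5, 7, 9, 12; spikes in 0.05 s window at network-spike peak ÷ total network spikes; AUC; loss vs DMSO.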

Assay [12] can be described thus: CCTE_Shafer_MEA_dev_per_network_spike_spike_percent: CCTE's Neural Network Formation Assay for Percent of Spikes in a Network Spike, Shafer Lab (AID 2284054). In a few lines:
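Developing networks of rat cortical neurons are dosed at day 0 and recorded extracellularly four times up to day 12. The endpoint is the area under the curve of percent spikes in network spikes, fitted in the negative direction relative to DMSO.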

The nature of assay [13]: CCTE_Shafer_MEA_dev_LDH: CCTE's Lactate Dehydrogenase Assay for Cytotoxicity in the Neural Network Formation Assay, Shafer Lab (AID 2284068; active means hit-call score of the fitted dose curve at least 0.9, where 1 is the maximum;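 further: exposure for twelve days from plating with re-dosing on DIV 5 and 9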). In short, it runs like this:
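Rat cortical primary neurons, MEA culture; dosing day 0–12, full medium plus compound exchange DIV 5, 9. Read-out: LDH enzyme activity, spectrophotometric. DMSO = negative control/baseline; signal loss → cytotoxicity.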

Assay [14] in a line: CCTE_Shafer_MEA_dev_mutual_information_norm: CCTE's Neural Network Formation Assay for Mutual Information Normalization, Shafer Lab (AID 2284091). In short, it runs like this:
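Exposure of primary rat cortical neurons began at plating and ran to DIV 12, with full media and treatment renewal after DIV 5 and 9 recordings. Mutual information AUC (DIV 5–12) was analysed for loss versus DMSO.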

A short description of assay [15]: CCTE_Shafer_MEA_dev_correlation_coefficient_mean: CCTE's Neural Network Formation Assay for Mean Correlation Coefficient, Shafer Lab (AID 2284093). In short, it runs like this: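 Rat cortical cultures, 1.5 x 10^5 cells/well, dosed from day 0 for 12 days. Spontaneous spikes recorded DIV 5/7/9/12; electrode-pair correlation coefficients averaged, AUC taken. Fit in loss direction vs DMSO.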

A short description of assay [16]: UKN2_HCS_IMR90_neural_migration: University of Konstanz (UKN) Leist Lab Neural Crest Cell Migration Assay in human induced IMR90 Pluripotent Stem Cells (UKN2) (AID 2284204). As to conditions: actives raise or lower the signal. In a few lines:
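Using a 96-well stopper format with PLO/laminin/fibronectin coating, neural crest cells from iPSC migrate in cytokine-supplemented N2-S medium; after 24 h, chemicals are applied for a further 24 h, then cells are imaged after dye staining.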

The nature of assay [17]: IUF_NPC1b_proliferation_BrdU_72hr: Leibniz Research Institute for Environmental Medicine (IUF) 72-hour Neural Progenitor Cell Bromodeoxyuridine (BrdU) Proliferation Assay (NPC1b) (AID 2284207). In a few lines: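 Neural progenitor spheres of human fetal origin are treated for three days; BrdU added for the last 16 h is quantified by luminescence ELISA, with DMSO as baseline and EGF/FGF omission as positive control.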

Assay [18] is described as follows: IUF_NPC1a_proliferation_area_72hr: Leibniz Research Institute for Environmental Medicine (IUF) 72-hour Neural Progenitor Cell Proliferation Area Assay (NPC1a) (AID 2284208). In short, it runs like this: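 Spheres of 0.3 mm are plated singly in growth-factor medium and exposed from day 0. After three days at 37C and 5% CO2, sphere area is measured by phase contrast imaging, with activity referenced to DMSO.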

A short description of assay [19]: IUF_NPC1_viability_72hr: Viability Assessment at 72 hours in the Leibniz Research Institute for Environmental Medicine (IUF) Neural Progenitor Cell Proliferation Assay (NPC1) (AID 2284209). In short, it runs like this:
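Spheres of primary human neural progenitors were plated singly in proliferation medium and treated for 72 h. Mitochondrial reduction of resazurin was then measured by fluorescence and analysed against DMSO controls.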

A short description of assay [20]: CCTE_Mundy_HCI_Cortical_Synap_Neur_Matur_NeuriteSpotCountPerNeuriteLength: CCTE's Synaptogenesis and Neurite Maturation Assay in rat cortical cells for Neurite Spot Count per Neurite Length, Mundy Lab (AID 2284210). In a few lines: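 Neurite-associated synapse density (synaptophysin puncta per unit neurite length) is measured by fluorescence high-content imaging in rat cortical cultures treated from DIV 7 and fixed at DIV 12, with DMSO as negative control.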

Assay [21] is described as follows: CCTE_Mundy_HCI_Cortical_Synap_Neur_Matur_BPCount: CCTE's Synaptogenesis and Neurite Maturation Assay in rat cortical cells for Branch Point Count, Mundy Lab (AID 2284211). In short, it runs like this: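 HCI read-out of branch points from MAP2/synaptophysin/Hoechst immunofluorescence; rat cortical cultures, AraC DIV 5, dosing DIV 7, fixed DIV 12; fit in positive direction vs DMSO baseline.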

Assay [22] is described as follows: CCTE_Mundy_HCI_Cortical_NOG_NeuriteCount: CCTE's Neurite Outgrowth Assay in rat cortical cells for Neurite Count, Mundy Lab (AID 2284212).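 Further: cells fixed about two days after chemical exposure began.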 In short, it runs like this: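 Rat cortical primary cells; compound added 2 h post-plating, 1/10 dilution of working solution. Anti-betaIII-tubulin/AF488 ICC; ArrayScan neurite count vs DMSO.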
A short description of assay [23]: CCTE_Mundy_HCI_Cortical_NOG_NeuriteLength: CCTE's Neurite Outgrowth Assay in rat cortical cells for Neurite Length, Mundy Lab (AID 2284213). In short, it runs like this:
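First, rat primary cortical cells were plated and, 2 h later, given test chemical as a 1/10 dilution. Finally, βIII-tubulin immunostaining enabled automated imaging of neurite length.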

By AC50 is commonly meant the concentration at which the activity in the assay is half-maximal. Turning to `C[C@@H]1CC[C@@H](C(C)(C)O)[C@H](O)C1`, the outcome in assay [1], in assay [2], in assay [3], in [4], in [5] and in assay [6] was inactive. Moreover, the result in [7], in assay [8], in assay [9], in [10], in assay [11] and in assay [12] was inactive. Also, the compound was called inactive in assay [13], in [14], in assay [15], in [16], in assay [18] and in assay [19]. In addition, the result in assay [20], in assay [21], in [22] and in [23] was inactive. Further, the concentration at half-maximal activity (AC50) in assay [17] was 8.23 µM (active).
